Compounds with a hit are over-represented: about 1.8% of the library has one in this group of screens.
LYPLA1 inh = LYPLA1 (human) inhibition in PME1 counter-screen. O75608. inhibition, % at 5.9 µM. 320,000 tested, 0.16% active. AID 2174. recombinant LYPLA1, FP-Rh probe fluorescence polarization;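 active means inhibition above the mean of all tested compounds plus 3 SD, set per campaign, cut at about 14% in these data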;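 further: inhibitors block serine hydrolase probe labeling of LYPLA1 so polarization falls; 0% = enzyme with DMSO and 100% = wells lacking LYPLA1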
Target sequence (O75608 whole entry, looked up): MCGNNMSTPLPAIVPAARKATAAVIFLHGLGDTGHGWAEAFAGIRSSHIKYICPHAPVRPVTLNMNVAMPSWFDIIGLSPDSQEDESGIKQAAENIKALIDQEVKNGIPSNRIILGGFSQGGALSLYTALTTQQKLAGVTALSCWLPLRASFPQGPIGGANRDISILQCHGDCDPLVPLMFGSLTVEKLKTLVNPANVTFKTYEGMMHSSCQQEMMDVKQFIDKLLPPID
PME-1 primary = blocks human protein phosphatase methylesterase 1. inhibition, % at 5.9 µM. Q9Y570. recombinant PME-1, FP-Rh probe fluorescence polarization. 320,000 tested, 0.53% active. AID 2130;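 active means inhibition above the campaign mean of all compounds plus 3 SD, cut at about 26% in these data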;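 further: competitive labeling of PME-1 active site by serine hydrolase directed probe; 0% = PME-1 with DMSO and 100% = wells lacking PME-1 enzyme; inhibitors block probe labeling so polarization falls and inhibition rises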
LYPLA2 inh = counter-screen for PME1 inhibitors: inhibitors of human LYPLA2; O95372; recombinant LYPLA2, FP-Rh probe fluorescence polarization; inhibition, % at 5.9 µM; 320,000 tested, 0.38% active; AID 2177;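 active means inhibition above the screen-wide mean plus 3 SD, limit set per campaign, cut at about 26% in these data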;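 further: 0% = LYPLA2 with DMSO and 100% = wells lacking LYPLA2 enzyme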
PAD4 FP inh = blocks human protein arginine deiminase 4 | Q9UM07 | 330,000 tested, 0.41% active | inhibition, % at 6.36 µM | recombinant PAD4, RCA probe fluorescence polarization | AID 485272;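 active means percent inhibition above a cutoff equal to the mean of all tested compounds plus 3 SD, cut at about 15% in these data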;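 further: 0% = PAD4 with RCA probe and DMSO and 100% = probe without PAD4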
GSTO1 counter = GSTO1 inhibition, counter-screen for RBBP9 inhibitors. P78417. recombinant GSTO1, activity-based probe fluorescence polarization. inhibition, % at 5.96 µM. 300,000 tested, 1.1% active;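 active means inhibition above the campaign mean inhibition plus 3 SD, cut at about 35% in these data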;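 further: 0% = GSTO1-1 with DMSO and 100% = wells lacking GSTO1-1 enzyme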
Target sequence (P78417 whole entry, looked up): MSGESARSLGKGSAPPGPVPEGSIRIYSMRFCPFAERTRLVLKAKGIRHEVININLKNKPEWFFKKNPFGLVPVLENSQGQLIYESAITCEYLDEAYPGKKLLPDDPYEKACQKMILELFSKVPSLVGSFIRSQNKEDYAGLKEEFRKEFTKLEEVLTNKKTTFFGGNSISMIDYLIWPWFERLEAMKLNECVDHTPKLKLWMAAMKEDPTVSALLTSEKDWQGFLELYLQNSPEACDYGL
Fam108B counter = blocks mouse Fam108B hydrolase in RBBP9 counter-screen. AID 1947. inhibition, % at 9.51 µM. 300,000 tested, 0.33% active. recombinant Fam108B, FP-Rh probe fluorescence polarization;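 active means inhibition above the screen mean inhibition plus 3 SD, computed separately per campaign, cut at about 18% in these data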;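 further: inhibitors lower polarization as less probe binds the enzyme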
PAD4 confirm = confirmation of human PAD4 inhibitors; 1,200 tested, 28% active; recombinant PAD4, RCA probe fluorescence polarization; inhibition, % at 6.36 µM; shares compounds with PAD4 FP inh; AID 488796;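 active means mean inhibition across replicates above the hit cutoff set by the earlier primary screen, cut at about 15% in these data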;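 further: inhibitors block active-site labeling by the probe so polarization falls; 0% = PAD4 with probe and DMSO and 100% = probe without PAD4 enzyme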
Starred values were filed as active, the others as inactive; / = not tested or not shown.

SMILES	LYPLA1 inh	PME-1 primary	LYPLA2 inh	PAD4 FP inh	GSTO1 counter	Fam108B counter	PAD4 confirm
CC(=C/c1ccco1)/C=N/N1CCN(c2ccccc2)CC1	4	0	5	20*	1	0	-7
O=C1COc2ccc(C(=O)COC(=O)c3ccccc3[N+](=O)[O-])cc2N1	-2	2	16	0	7	3	/
Cc1cc(C)cc(NC(=O)C(NCCN2CCOCC2)c2ccccc2)c1 (configuration not stated)	-3	-4	-4	2	2	-2	/
CC(=O)Nc1ccc(Nc2nc(Cl)nc(Nc3ccc(NC(C)=O)cc3)n2)cc1	-3	5	-6	19*	5	2	1
O=C(CN(c1ccccc1)S(=O)(=O)c1ccccc1[N+](=O)[O-])NN=C1CCCCCCC1	-4	0	3	2	12	3	/
Cc1[nH]c(=S)c(C#N)c(-c2ccco2)c1C(=O)N(C)C	-1	3	1	19*	6	2	12
O=C1C(=O)N(c2ccc(O)cc2)C(c2ccccc2[N+](=O)[O-])/C1=C(\O)c1ccccc1 (configuration not stated)	3	3	-4	24*	3	-2	2
O=c1[nH][nH]cc1C=Nc1ccccc1O	2	-2	-1	-3	31	6	/
CCN(CC)CCn1c2c(c(SCC(=O)Nc3nc4ccccc4s3)nc1=O)CCC2	0	2	1	17*	10	-2	14
CCCCCNCc1ccc(Cl)cc1	0	4	3	-2	0	0	/
Cc1ccc(-c2csc3ncn(CC#N)c(=O)c23)cc1	-1	7	5	-3	18	3	/
COc1cccc(OCCNS(=O)(=O)c2ccccc2[N+](=O)[O-])c1	/	/	/	-3	/	/	/
O=C1CSC2(C(=O)N3CCCc4cccc2c43)N1c1cccc(C(F)(F)F)c1 (configuration not stated)	1	-1	6	18*	-3	1	8
CC(=O)c1sc2nc(-c3cccs3)ccc2c1N	-5	-12	-13	5	-8	-5	/
COc1ccc(C(=O)NC(=S)Nc2ccccc2N2CCOCC2)cc1[N+](=O)[O-]	0	8	12	-3	-8	-1	/
Cc1ccc(C)c(-n2sc3ccc(F)cc3c2=O)c1	1	4	9	38*	/	/	35*
CC(C)(C)c1cc[n+](-c2[nH]c(=O)sc2/C=N/NC([S-])=Nc2ccccc2)cc1	4	6	8	17*	31	6	13
Cc1ccc(F)c(NC(=S)Nc2cccc3ccccc23)c1	-2	6	-5	18*	-1	-3	4
COc1ccc(C)cc1N(C(=O)c1ccccc1F)c1nc2ccccc2s1	-6	0	-3	29*	5	-5	29*
O=C(NCCN1C(=O)S/C(=C\c2ccc(Cl)cc2Cl)C1=O)C1=COCCO1	2	5	2	2	9	-1	/
Cc1ccc(SCc2cc(=O)n(C)[nH]2)cc1	-4	-1	5	24*	53*	2	0
CCCCC1=CC2=C(c3ccco3)C(=O)C(C)(OC(=O)c3ccc(OC)cc3)C(=O)C2=CN1CCOC (configuration not stated)	-1	11	0	1	11	2	/
CC(/C=C/c1cccs1)=C\C(=O)O	0	-2	-2	-6	2	0	/
Cc1ccc(OCC2Cn3c(nc4c3c(=O)[nH]c(=O)n4C)O2)cc1C (configuration not stated)	-3	-3	-4	0	1	-4	/
NC(=O)c1oc2ccccc2c1NC(=O)C1CC(=O)N(c2ccccc2)C1 (configuration not stated)	1	6	9	18*	7	0	27*
SMILES	LYPLA1 inh	PME-1 primary	LYPLA2 inh	PAD4 FP inh	GSTO1 counter	Fam108B counter	PAD4 confirm
CCOC(=O)Cc1csc(SCC(=O)Nc2oc(C)c3c(C)n[nH]c(=O)c23)n1	-3	-6	1	-2	/	/	/
Cc1cc2ccccc2n1CCNC(=O)COc1ccccc1	-1	-9	0	23*	0	5	9
NC(=S)Nc1cccc2cccnc12	2	0	9	-1	26	3	/
Cc1ccc(C=Nc2cccnc2N)cc1	-6	4	1	15*	5	-2	5
N#CCSc1nc2cc(C(=O)N3CCC(C(N)=O)CC3)ccc2c2nc3ccccc3n12	2	2	4	22*	1	-1	25*
COc1cc(C#N)c(N=C(SCC#N)N2CCOCC2)cc1OC	1	-4	5	25*	13	-3	28*
CCOC(=O)C1CCN(c2nc3ccccc3nc2C(C#N)C(=O)OC(C)C)CC1 (configuration not stated)	1	-9	3	17*	3	-2	-13
CCOC(=O)C1CCN(C(=O)c2ccc(C)o2)CC1	/	/	/	-5	/	/	/
COc1ccc2c(c1)CCc1cn3nc(C)cc3nc1-2	1	0	4	16*	-4	0	5
O=C(N/N=C/c1cccs1)c1cc(-c2cccc3ccccc23)n[nH]1	-40	-43	-71	-5	-28	-29	/
Cc1nn(-c2cccc(Cl)c2)c2c1C(c1cccnc1)C(C#N)=C(N)O2 (configuration not stated)	-1	0	-3	62*	7	4	-8
c1cnc(N2CCN(c3cnccn3)CC2)nc1	0	-1	-2	-1	-8	2	/
O=C(COc1ccccc1F)N1CCN(S(=O)(=O)/C=C/c2ccccc2)CC1	-1	-4	12	56*	-1	-4	0
CC1(NC(=O)Cc2csc(-c3cccc(Cl)c3)n2)CCS(=O)(=O)C1 (configuration not stated)	7	12	13	21*	/	/	3
O=C(O)CC/C(=N\NC(=O)CNC(=O)c1ccc(F)cc1)c1ccccc1	1	-6	2	18*	-2	3	-6
N[C@@H](CO)c1nnc([C@H](CCC(=O)O)NC(=O)C2CCNCC2)o1	4	-1	9	-3	-8	-2	/
COc1cc(/C=C2\C(=O)N(CCC#N)N=C2C)c(Br)cc1OC(C)C	-2	-8	8	71*	36*	-1	1
CC(C)CNc1nnnc2c1sc1nc(N3CCOCC3)c3c(c12)CC(C)(C)SC3	-3	20	-4	27*	-6	-7	12
CCO/C(=C/c1sc2ccc(OC)cc2[n+]1CCCS(=O)(=O)[O-])CC	3	-4	10	19*	-5	4	5
Cc1cnc(C(=O)Nc2nccs2)cn1	4	-3	1	-3	8	10	/
